Source: PubChem BioAssay (NCATS)
Records with an inconclusive call do not appear. Calls of active or inactive are those of the source. Unless noted, the call rests on the fitted dose curve; in most records, active means well fitted curve in either direction with a large enough effect (not every such curve was filed as active); inconclusive means small, poorly fitted or top-dose-only effect, or another doubt; inactive means flat fitted curve, though single readings scatter.

Assays:
[1] = AP1 Signaling Pathway (AID 357); conditions: ME-180 AP-1-bla reporter, EGF-induced, beta-lactamase ratio, 5 h; at 17.2 µM (top of the series) unless noted;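 further: ME-180 reporter cells stimulated with EGF at its EC50 level; on the % scale 0 is the no-effect control and ±100 the full control effect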
Procedure, shortened: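 Beta-lactamase reporter under AP-1 response element, ME-180 background. Stimulus: EC50 EGF. Compound exposure 5 h, 37 °C. Detection: CCF4, 2.5 h RT, 460/530 nm. Values: AC50 from titration.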

[2] = NFAT Signaling Pathway (AID 444); conditions: Jurkat NFAT-bla M1, carbachol, beta-lactamase ratio, 5 h; at 17.2 µM (top of the series) unless noted;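 further: carbachol stimulus at about its EC50 of 1 µM final; on the % scale 0 is the no-effect control and ±100 the full control effect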
Procedure, shortened: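 Jurkat cells with NFAT-driven β-lactamase reporter and co-expressed M1 receptor, stimulated with carbachol (final 1 uM, ~EC50), compound titration, 5 h at 37 °C. CCF4 loaded 1 h at RT; 460/530 nm ratio gave %activity and AC50.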

[3] = Stat Signaling Pathway (AID 446); conditions: ME-180 SIE beta-lactamase reporter, IL-6 stimulated, 5 h; at 17.2 µM (top of the series) unless noted;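 further: ME-180 cervical cancer cells given 40 pM IL-6 alongside compound; SIE-controlled beta-lactamase reporter measured as 460/530 nm FRET emission ratio; on the % scale 0 is the no-effect control and ±100 the full control effect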
Procedure, shortened: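 ME-180 SIE-bla cells; overnight plating; cpd + IL-6 40 pM, 5 h, 37 C; LiveBLAzer 2.5 h RT; 460/530 nm emission ratio. Normalized to 300 pM IL-6 and 125 nM JAK inhibitor controls.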

[4] = target: Glucocorticoid receptor (Homo sapiens) (UniProt P04150); experiment: GR-GFP Redistribution (AID 450;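 active means compounds whose dose series gives a full or clear partial fitted curve of increased nuclear translocation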; further: potency means the concentration at half of the fitted maximal effect); conditions: U2OS GR-GFP nuclear translocation, laser cytometry, 2 h; series mostly up to 20.6 µM
Glucocorticoid receptor (Homo sapiens), sequence (P04150 whole entry, looked up, the tested form may be a part): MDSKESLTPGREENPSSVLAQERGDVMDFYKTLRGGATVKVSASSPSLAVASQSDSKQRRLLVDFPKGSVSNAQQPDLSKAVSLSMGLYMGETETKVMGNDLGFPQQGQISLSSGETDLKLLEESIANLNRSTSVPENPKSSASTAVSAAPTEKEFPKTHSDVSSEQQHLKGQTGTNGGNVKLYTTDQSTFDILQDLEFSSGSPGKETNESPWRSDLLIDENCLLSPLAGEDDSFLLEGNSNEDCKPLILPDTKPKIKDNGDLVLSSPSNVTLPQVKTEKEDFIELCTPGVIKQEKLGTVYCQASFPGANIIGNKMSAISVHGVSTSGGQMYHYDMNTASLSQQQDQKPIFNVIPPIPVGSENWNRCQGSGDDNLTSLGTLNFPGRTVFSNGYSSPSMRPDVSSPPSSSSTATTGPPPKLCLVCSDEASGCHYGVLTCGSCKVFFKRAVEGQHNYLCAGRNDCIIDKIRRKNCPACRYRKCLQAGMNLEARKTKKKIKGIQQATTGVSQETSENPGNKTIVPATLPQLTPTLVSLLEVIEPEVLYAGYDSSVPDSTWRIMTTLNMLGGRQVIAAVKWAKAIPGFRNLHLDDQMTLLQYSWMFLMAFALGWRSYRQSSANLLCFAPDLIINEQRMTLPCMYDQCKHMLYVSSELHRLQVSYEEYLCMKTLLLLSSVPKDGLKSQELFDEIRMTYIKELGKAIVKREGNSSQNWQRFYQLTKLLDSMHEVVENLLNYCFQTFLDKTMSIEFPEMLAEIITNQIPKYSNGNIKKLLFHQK

[5] = target: Glucocorticoid receptor (Homo sapiens) (UniProt P04150); experiment: GR-EFC Redistribution (AID 451; calls by dose curve; further: potency means the concentration at half of the fitted maximal effect); conditions: CHO-K1 GR-EFC translocation, beta-gal luminescence, 2 h
Procedure, shortened: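 CHO-K1 cells expressing nuclear EA and GR-ED fragments of b-gal; compounds titrated up to 46 uM final, 2 h at 37 C. GR nuclear translocation read as complemented b-gal luminescence after 1 h RT detection.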

[6] = target: Mitogen-activated protein kinase 10 (Mus musculus) (UniProt Q61831); experiment: JNK3 AlphaScreen Assay (AID 530); conditions: JNK3 lysate, c-Jun phosphorylation; series mostly up to 57.1 µM;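 further: kinase came from lysate of stimulated human HepG2 cells; signal reports phosphorylation of biotinylated GST-cJun 1-79 at Ser73 with 10 µM ATP; on the % scale 0 is the no-effect control and ±100 the full control effect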
Procedure, shortened: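 qHTS format: compounds tested as titrations against IL-1beta/TNF-alpha-activated HepG2 lysate JNK3 with biotin-GST-cJun substrate and 10 uM ATP at room temperature. Loss of anti-phospho-cJun AlphaScreen signal indicates inhibition.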

[7] = target: 3',5'-cyclic-AMP phosphodiesterase 4B (Homo sapiens) (UniProt Q07343); experiment: qHTS Assay for Inhibitors of PDE-IV (AID 607; active means well fitted activation curve with a large enough effect in the main read-out, with a control signal flat, not every such curve was filed as active; further: % of control where 0% means no effect); conditions: HEK293 ACTOne CNG channel cells, membrane potential fluorescence; series mostly up to 22.9 µM
3',5'-cyclic-AMP phosphodiesterase 4B (Homo sapiens), sequence (Q07343 whole entry, looked up): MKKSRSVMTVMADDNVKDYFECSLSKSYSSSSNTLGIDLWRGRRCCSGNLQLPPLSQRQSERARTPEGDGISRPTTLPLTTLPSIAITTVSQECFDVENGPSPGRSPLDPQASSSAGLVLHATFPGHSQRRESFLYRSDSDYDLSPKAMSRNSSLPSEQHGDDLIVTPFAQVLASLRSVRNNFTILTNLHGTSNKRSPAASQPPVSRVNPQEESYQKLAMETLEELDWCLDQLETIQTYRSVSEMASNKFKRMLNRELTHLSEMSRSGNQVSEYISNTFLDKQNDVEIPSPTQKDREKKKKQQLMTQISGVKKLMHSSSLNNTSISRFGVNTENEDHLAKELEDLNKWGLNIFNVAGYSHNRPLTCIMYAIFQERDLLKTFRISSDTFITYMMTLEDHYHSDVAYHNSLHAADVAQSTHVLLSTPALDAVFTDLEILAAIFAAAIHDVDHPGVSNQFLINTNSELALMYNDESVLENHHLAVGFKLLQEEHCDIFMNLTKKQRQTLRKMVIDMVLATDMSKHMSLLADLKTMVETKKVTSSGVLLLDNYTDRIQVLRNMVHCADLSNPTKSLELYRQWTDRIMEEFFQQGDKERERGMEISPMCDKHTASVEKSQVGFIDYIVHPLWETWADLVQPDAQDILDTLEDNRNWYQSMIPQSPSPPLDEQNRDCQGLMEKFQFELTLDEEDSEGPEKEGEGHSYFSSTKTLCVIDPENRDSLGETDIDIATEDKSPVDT
Procedure, shortened: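 ACTOne HEK293 cells carry a modified cAMP-gated CNG channel and express endogenous PDE4; plated 1000 cells/well, compounds up to 22.9 uM final. Membrane-potential dye fluorescence (ex 535/em 590) was read; parental cells received 10 uM forskolin + 100 uM RO 20-1724.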

[8] = qHTS Assay for Identification of Small Molecule Agonists for Hypoxia Response Element Signaling Pathway (AID 914; active means well fitted activation curve with a large enough effect in the signal ratio, with a control signal flat, not every such curve was filed as active; the % refers to the signal ratio; further: potency means the concentration at half of the fitted maximal effect; on activation: % of control where 0% means no effect); conditions: ME-180 HRE-bla reporter, beta-lactamase ratio, CoCl2, 17 h; activation: active compounds read high
Procedure, shortened: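 AC50 values come from titration-series %Activity, taken as the 460/530nm ratio of CCF4 fluorescence (excitation 405nm). CellSensor HRE-bla ME-180 cells were treated 17 hours at 37 C with compound plus an EC50 level of CoCl2.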

[9] = target: Guanine nucleotide-binding protein G(i) subunit alpha-1 (Homo sapiens) (UniProt P63096); experiment: qHTS Assay for Inhibitors of RGS12 GoLoco Motif Activity (Green Fluorophore) (AID 879; active means well fitted curve in the direction sought with a large enough effect; an effect the other way counts as inactive or inconclusive;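 further: 0% = labeled peptide with Gαi1 and full inhibition = labeled peptide alone without protein; negative values mean loss of peptide binding seen as reduced polarization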); conditions: Galphai1/FITC-RGS12 GoLoco peptide, fluorescence polarization; series mostly up to 57.1 µM
Guanine nucleotide-binding protein G(i) subunit alpha-1 (Homo sapiens), sequence (P63096 whole entry, looked up): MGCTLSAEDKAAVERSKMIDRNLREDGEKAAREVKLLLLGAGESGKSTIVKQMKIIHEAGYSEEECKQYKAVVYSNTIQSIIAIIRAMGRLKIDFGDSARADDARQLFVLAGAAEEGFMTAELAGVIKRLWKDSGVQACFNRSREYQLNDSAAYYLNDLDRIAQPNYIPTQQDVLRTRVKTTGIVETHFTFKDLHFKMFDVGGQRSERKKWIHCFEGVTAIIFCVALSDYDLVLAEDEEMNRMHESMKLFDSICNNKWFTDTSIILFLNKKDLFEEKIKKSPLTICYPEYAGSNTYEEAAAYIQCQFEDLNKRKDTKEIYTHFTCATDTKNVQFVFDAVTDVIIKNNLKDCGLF
Procedure, shortened: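 Fluorescence polarization assay: 50 nM Gαi1 with 10 nM FITC-labeled RGS12 GoLoco peptide in 10 mM Tris pH 7.5, 150 mM NaCl, 0.1 mM GDP, 0.05% NP40, 10 min at room temperature with compound.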

[10] = qHTS Assay for Identification of Small Molecule Agonists for Thrombopoietin (TPO) Signaling Pathway (AID 917; active means well fitted curve in the direction sought with a large enough effect; an effect the other way counts as inactive or inconclusive; further: on the % scale 0 is the no-effect control and ±100 the full control effect); conditions: TPO signaling pathway reporter cells, agonist qHTS, stimulated with TPO at its EC50; series mostly up to 38.5 µM
Procedure, shortened: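 We measured Glycoprotein IIb promoter–luciferase output in IL-3-starved Ba/F3 murine cells expressing the human TPO receptor after 24 hrs at 37 C with compounds and 26 pM TPO.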

[11] = target: Pyruvate kinase (Leishmania mexicana) (UniProt Q27686); experiment: qHTS Validation Assay for Inhibitors of Leishmania Mexicana Pyruvate Kinase (AID 945; active means well fitted curve in the direction sought with a large enough effect; an effect the other way counts as inactive or inconclusive;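 further: 0% = DMSO only neutral control wells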); conditions: purified L. mexicana pyruvate kinase, enzyme activity, E451W mutant enzyme; series mostly up to 57.5 µM
Pyruvate kinase (Leishmania mexicana), sequence (Q27686 2-499 E452W): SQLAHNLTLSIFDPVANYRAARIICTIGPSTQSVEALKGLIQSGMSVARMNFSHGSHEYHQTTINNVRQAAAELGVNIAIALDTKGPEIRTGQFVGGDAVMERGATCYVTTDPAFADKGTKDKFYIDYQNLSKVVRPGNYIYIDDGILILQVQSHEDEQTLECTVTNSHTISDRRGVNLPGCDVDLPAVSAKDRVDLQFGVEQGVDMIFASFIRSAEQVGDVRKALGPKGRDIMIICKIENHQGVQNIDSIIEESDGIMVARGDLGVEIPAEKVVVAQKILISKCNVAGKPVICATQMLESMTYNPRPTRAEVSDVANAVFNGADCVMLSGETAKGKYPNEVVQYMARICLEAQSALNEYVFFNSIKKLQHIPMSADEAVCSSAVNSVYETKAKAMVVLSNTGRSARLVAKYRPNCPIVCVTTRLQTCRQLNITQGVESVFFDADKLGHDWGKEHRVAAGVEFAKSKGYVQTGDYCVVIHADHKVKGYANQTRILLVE
Procedure, shortened: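 Purified LmPYK (E451W mutant, 0.2 nM) was incubated 1 h at room temperature with 0.5 mM PEP and 0.1 mM ADP in 50 mM imidazole pH 7.2, 50 mM KCl, 7 mM MgCl2; ATP formed was read by PKLight luminescence, normalized to DMSO wells.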

[12] = target: Pyruvate kinase PKM (Homo sapiens) (UniProt P14618); experiment: qHTS Assay for Activators of Human Muscle Pyruvate Kinase (AID 954; active means well fitted curve in the direction sought with a large enough effect, not every such curve was filed as active;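 further: 0% = uninhibited enzyme and -100% = no enzyme or full thiadiazolimine inhibition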); conditions: purified human muscle pyruvate kinase, luciferase-coupled luminescence, 1 h; series mostly up to 57.5 µM
Pyruvate kinase PKM (Homo sapiens), sequence (P14618 whole entry, looked up): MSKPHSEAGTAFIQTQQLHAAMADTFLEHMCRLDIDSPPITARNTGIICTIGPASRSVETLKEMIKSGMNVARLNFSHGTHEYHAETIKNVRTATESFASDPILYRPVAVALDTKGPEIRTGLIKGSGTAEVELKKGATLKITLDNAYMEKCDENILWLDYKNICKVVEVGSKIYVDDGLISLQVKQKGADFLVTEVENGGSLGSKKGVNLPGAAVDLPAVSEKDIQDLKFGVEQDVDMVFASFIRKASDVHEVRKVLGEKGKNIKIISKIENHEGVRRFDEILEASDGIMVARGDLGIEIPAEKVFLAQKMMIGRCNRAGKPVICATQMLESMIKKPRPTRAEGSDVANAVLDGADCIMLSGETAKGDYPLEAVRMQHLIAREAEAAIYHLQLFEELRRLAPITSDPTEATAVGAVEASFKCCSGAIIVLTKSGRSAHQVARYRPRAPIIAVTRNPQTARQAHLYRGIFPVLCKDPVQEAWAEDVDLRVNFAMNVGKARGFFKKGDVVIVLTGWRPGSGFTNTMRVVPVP
Procedure, shortened: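 Luminescence from a luciferase ATP-detection/stop reagent reported PKM2 activity. Reactions contained 0.1 nM purified human enzyme, 0.5 mM PEP, 0.1 mM ADP and 7 mM MgCl2 at pH 7.2, run 1 h at RT.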

[13] = target: Alpha-galactosidase A (Homo sapiens) (UniProt P06280); experiment: Counterscreen for Glucocerebrosidase Inhibitors: qHTS Assay for Human alpha-Galactosidase at pH 4.5 (AID 992; active means well fitted curve in the direction sought with a large enough effect; an effect the other way counts as inactive or inconclusive; further: 0% is about no effect); conditions: purified enzyme, fluorogenic substrate; series mostly up to 76.9 µM
Alpha-galactosidase A (Homo sapiens), sequence (P06280 whole entry, looked up): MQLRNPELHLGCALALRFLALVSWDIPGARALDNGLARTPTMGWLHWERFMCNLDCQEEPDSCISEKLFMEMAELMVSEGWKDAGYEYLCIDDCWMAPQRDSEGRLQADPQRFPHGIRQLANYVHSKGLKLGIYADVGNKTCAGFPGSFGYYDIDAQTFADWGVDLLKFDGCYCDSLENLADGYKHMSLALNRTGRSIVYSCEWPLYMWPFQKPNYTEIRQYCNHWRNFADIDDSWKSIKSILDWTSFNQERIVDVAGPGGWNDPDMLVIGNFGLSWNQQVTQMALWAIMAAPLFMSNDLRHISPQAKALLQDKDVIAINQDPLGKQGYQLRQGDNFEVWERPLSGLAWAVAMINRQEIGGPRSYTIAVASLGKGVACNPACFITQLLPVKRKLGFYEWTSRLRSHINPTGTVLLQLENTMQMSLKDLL
Procedure, shortened: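 Enzyme at 2 nM final was combined with compound (0.7 nM to 77 uM) and 80 uM 4-methylumbelliferyl alpha-D-galactopyranoside in 50 mM citric acid, 0.005% Tween-20, pH 4.5. After 20 min at room temperature, fluorescence was read (Ex 365/Em 440 nm); AC50 came from Hill fits.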

[14] = target: alpha-glucosidase (Oryza sativa, rice) (UniProt Q653V4); experiment: Counterscreen for Glucocerebrosidase Inhibitors: qHTS Assay for Rice alpha-Glucosidase at pH 5.0 (AID 997; active means well fitted curve in the direction sought with a large enough effect; an effect the other way counts as inactive or inconclusive;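 further: 0% = full activity with enzyme and -100% = basal without enzyme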); conditions: rice alpha-glucosidase enzyme activity; series mostly up to 76.9 µM
Procedure, shortened: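 Rice alpha-glucosidase (4 nM final) with 400 uM 4-methylumbelliferyl-alpha-D-glucopyranoside in citrate buffer pH 5.0, 20 min at room temperature, stopped at pH 10; fluorescence 365/440 nm, compounds 0.7 nM–77 uM, AC50 from Hill fits.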

[15] = target: Cytochrome P450 3A4 (Homo sapiens) (UniProt P08684); experiment: qHTS Assay for Activators of Cytochrome P450 3A4 (AID 885; active means well fitted curve in the direction sought with a large enough effect; an effect the other way counts as inactive or inconclusive; further: nearly all actives have a fitted effect of over 65% in size); conditions: recombinant CYP3A4, Luciferin-PPXE luminescence, 60 min; series mostly up to 57.1 µM
Cytochrome P450 3A4 (Homo sapiens), sequence (P08684 whole entry, looked up): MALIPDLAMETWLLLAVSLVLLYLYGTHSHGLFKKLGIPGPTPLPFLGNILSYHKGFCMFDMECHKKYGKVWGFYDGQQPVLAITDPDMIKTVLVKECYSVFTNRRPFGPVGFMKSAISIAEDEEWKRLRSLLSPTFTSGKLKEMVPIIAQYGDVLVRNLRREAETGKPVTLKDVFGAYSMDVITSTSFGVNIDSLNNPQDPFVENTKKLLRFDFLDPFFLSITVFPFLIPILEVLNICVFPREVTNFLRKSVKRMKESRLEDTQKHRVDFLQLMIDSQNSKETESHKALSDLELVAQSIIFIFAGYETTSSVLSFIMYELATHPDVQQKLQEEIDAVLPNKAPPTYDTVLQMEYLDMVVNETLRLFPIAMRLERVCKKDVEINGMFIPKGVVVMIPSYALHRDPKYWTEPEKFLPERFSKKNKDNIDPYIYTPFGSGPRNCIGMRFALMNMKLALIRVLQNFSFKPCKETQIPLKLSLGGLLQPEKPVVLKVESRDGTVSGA
Procedure, shortened: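 20nM CYP3A4 + 25uM Luciferin-PPXE (=KM), 200mM KPO4; cpd 10 min RT; NADPH regen, 60 min RT; stop w/ detection buffer, 20 min; luminescence. Normalized to 57 uM ketoconazole.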

[16] = target: Cytochrome P450 2D6 (Homo sapiens) (UniProt P10635); experiment: qHTS Assay for Inhibitors and Substrates of Cytochrome P450 2D6 (AID 891; active means well fitted curve in the direction sought with a large enough effect; an effect the other way counts as inactive or inconclusive; further: potency means the concentration at half of the fitted maximal effect; nearly all actives have a fitted effect of over 60% in size); conditions: recombinant CYP2D6, luciferin-ME EGE luminescence; series mostly up to 57.1 µM
Cytochrome P450 2D6 (Homo sapiens), sequence (P10635 whole entry, looked up): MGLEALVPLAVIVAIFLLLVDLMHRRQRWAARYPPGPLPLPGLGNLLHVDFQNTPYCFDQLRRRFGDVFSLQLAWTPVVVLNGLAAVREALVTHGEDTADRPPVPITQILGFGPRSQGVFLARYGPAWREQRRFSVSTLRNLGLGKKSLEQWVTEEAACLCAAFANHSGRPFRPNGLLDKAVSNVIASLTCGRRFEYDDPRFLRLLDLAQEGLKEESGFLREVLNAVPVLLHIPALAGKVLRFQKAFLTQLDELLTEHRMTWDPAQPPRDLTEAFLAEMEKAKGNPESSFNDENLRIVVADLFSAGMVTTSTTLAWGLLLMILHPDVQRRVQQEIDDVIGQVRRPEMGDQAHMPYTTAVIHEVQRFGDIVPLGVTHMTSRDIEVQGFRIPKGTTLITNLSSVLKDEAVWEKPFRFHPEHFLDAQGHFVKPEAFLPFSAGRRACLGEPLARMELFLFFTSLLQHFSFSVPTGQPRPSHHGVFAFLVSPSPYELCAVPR
Procedure, shortened: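 Human CYP2D6 (5 nM) with 30 uM Luciferin-ME EGE (at Km) in 100 mM KPO4, compound preincubated 10 min, then NADPH regeneration system for 60 min at room temperature. Luciferin read by luminescence; normalized to 1.43 uM quinidine.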

[17] = qHTS Assay for Identification of Small Molecule Antagonists for NFkB Signaling Pathway (AID 895; active means well fitted inhibition curve with a large enough effect in the signal ratio, with a control signal flat, not every such curve was filed as active; the % refers to the signal ratio; further: on the % scale 0 is the no-effect control and ±100 the full control effect); conditions: NFkB beta-lactamase reporter cells, FRET ratio 460/530, stimulated with 10 pM TNF alpha; series mostly up to 38.3 µM
Procedure, shortened: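 ME-180 NFkB-bla cells (beta-lactamase under NFkB response element), plated overnight, treated with compound then 10 pM TNF alpha (about EC50) for 5 hrs at 37 C. LiveBLAzer FRET read at 460/530 nm emission, 405 nm excitation.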

[18] = target: Muscarinic acetylcholine receptor M1 (Rattus norvegicus) (UniProt P08482); experiment: qHTS Assay for Antagonists of Acetylcholine Muscarinic M1 Receptor: Kinetic Measurement of Intracellular Calcium Response (AID 943; active means well fitted curve in the direction sought with a large enough effect; an effect the other way counts as inactive or inconclusive;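 further: Fluo-4 calcium signal as peak divided by basal fluorescence over 4 min; nearly all actives have a fitted effect of over 75% in size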); conditions: M1-expressing cells, kinetic intracellular calcium fluorescence; series mostly up to 35.3 µM
Muscarinic acetylcholine receptor M1 (Rattus norvegicus), sequence (P08482 whole entry, looked up): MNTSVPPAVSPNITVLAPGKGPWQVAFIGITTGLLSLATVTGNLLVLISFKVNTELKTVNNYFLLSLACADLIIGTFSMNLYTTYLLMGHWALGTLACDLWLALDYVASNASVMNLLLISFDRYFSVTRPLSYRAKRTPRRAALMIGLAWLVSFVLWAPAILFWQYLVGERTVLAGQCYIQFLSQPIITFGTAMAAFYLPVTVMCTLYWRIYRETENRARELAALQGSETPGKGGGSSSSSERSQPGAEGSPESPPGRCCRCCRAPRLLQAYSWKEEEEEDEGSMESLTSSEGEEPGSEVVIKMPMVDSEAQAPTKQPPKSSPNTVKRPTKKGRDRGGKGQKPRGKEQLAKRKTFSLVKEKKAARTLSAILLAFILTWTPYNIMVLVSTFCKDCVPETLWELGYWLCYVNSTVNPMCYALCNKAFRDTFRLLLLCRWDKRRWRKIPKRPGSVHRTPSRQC
Procedure, shortened: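 CHO cells stably expressing rat M1 were loaded with no-wash Fluo-4 dye for 1 h at 37C, pre-incubated 10 min with compound, then challenged with EC80 carbachol (100 nM final); kinetic calcium read 4 min, peak/basal ratio.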

COc1ccc(-n2c(=O)c(CCc3ccccc3)nc3cnc(N4CCNCC4)nc32)cc1
inactive: activity change, negative = inhibition [1] 4.61% [at 7.69 µM] | activity change, negative = inhibition [2] 7.43% [at 7.69 µM] | activity, negative = inhibition [3] 0.474% [at 7.69 µM] | Potency [4] > 9.22 µM | Potency [5] > 46 µM | Potency [6] | Potency [7]
active: Potency [8] 3.16 µM

Cc1cc(C)n(C(=O)CNC(=O)c2ccc3c(c2)OCCO3)n1
inactive: activity change, negative = inhibition [1] -0.109% | activity change, negative = inhibition [2] -6.13% | activity, negative = inhibition [3] 7.28% | Potency [4] > 20.6 µM | activation [8] -10.8%

Cc1cc(C(F)(F)F)c(C#N)c(SCC(=O)NC2CC2)n1
inactive: activity change, negative = inhibition [1] 19.7% | activity change, negative = inhibition [2] -9.19% | activity, negative = inhibition [3] 1.05% | Potency [4] > 20.6 µM | activation [8] 16.3%

CC(C)(C(=O)O)c1ccc([C@@H](O)CCCN2CCC(C(O)(c3ccccc3)c3ccccc3)CC2)cc1
inactive: activity change, negative = inhibition [1] 8.57% [at 38 µM] | activity change, negative = inhibition [2] 8.69% [at 38 µM] | activity, negative = inhibition [3] 11.8% [at 38 µM] | Potency [4] > 46 µM | Potency [5] > 46 µM | Potency [6] | outcome [9] | Potency [10] | Potency [11] | outcome [12] | outcome [13]

CC(=O)[C@@]1(O)CC[C@@H]2[C@@H]3CCC4=CC(=O)CC[C@@]4(C)[C@H]3CC[C@]21C
inactive: activity change, negative = inhibition [1] 4.89% [at 38 µM] | activity change, negative = inhibition [2] -13.4% [at 38 µM] | activity, negative = inhibition [3] -11.8% [at 38 µM] | Potency [6] | Potency [7] | outcome [9] | Potency [10] | Potency [11] | outcome [12] | outcome [13] | outcome [14]
active: Potency [4] 0.162 µM

COc1ccc2c(c1OC)C(=O)OC2c1c(O)nc(SC)n(-c2ccccc2)c1=O (configuration not stated)
inactive: activity change, negative = inhibition [1] -1.4% | activity change, negative = inhibition [2] -5.89% | activity, negative = inhibition [3] -3% | Potency [4] > 20.6 µM | activation [8] 1.25%

O=C(O)CCCC(=O)Nc1ccn(-c2ccccc2)n1
inactive: activity change, negative = inhibition [1] 1.68% | activity change, negative = inhibition [2] -4.19% | activity, negative = inhibition [3] 0.897% | Potency [4] > 20.6 µM | activation [8] 6.56%

COc1ccc(CCn2c(C)ccc2C)cc1OC
inactive: activity change, negative = inhibition [1] -3.97% | activity change, negative = inhibition [2] -16.3% | activity, negative = inhibition [3] -7.94% | Potency [4] > 20.6 µM | activation [8] -9.87%

CCCCOc1ccc(C(=O)Nc2ccc(N3CCN(C(C)=O)CC3)cc2)cc1
inactive: activity change, negative = inhibition [1] -6.71% | activity change, negative = inhibition [2] 11.1% | activity, negative = inhibition [3] -7.6% | Potency [4] > 20.6 µM
active: Potency [8] 2.51 µM

CC1(C)CC(=O)C(C=Nc2ccc(Cl)cn2)=C(O)C1
inactive: activity change, negative = inhibition [1] -10.2% | activity change, negative = inhibition [2] 17.4% | activity, negative = inhibition [3] 21.1% | Potency [4] > 20.6 µM | activation [8] -14.7%

CCCN1C[C@@H](CSC)C[C@H]2c3cccc4[nH]cc(c34)C[C@@H]21
inactive: activity change, negative = inhibition [1] 10.4% [at 38 µM] | activity change, negative = inhibition [2] -24.1% [at 38 µM] | activity, negative = inhibition [3] -10.6% [at 38 µM] | Potency [4] > 46 µM | Potency [5] > 46 µM | Potency [7] | outcome [9] | Potency [15] | Potency [17] | Potency [10] | Potency [11] | outcome [12] | outcome [13]
active: Potency [16] 0.1 µM

CN1C[C@@H](C(=O)N[C@]2(C)O[C@]3(O)[C@H]4CCCN4C(=O)[C@H](Cc4ccccc4)N3C2=O)C[C@H]2c3cccc4[nH]cc(c34)C[C@@H]21
inactive: activity change, negative = inhibition [1] -19.9% [at 38 µM] | activity change, negative = inhibition [2] -15.6% [at 38 µM] | activity, negative = inhibition [3] -18.4% [at 38 µM] | Potency [4] > 46 µM | Potency [5] > 46 µM | Potency [6] | Potency [7] | outcome [9] | Potency [10] | Potency [11] | outcome [12] | outcome [13] | outcome [14]

CC1(C)CC(=O)c2cc(C(=O)N3CCCC(C)(C)C3)c(=O)n(-c3ccccc3)c2C1
active: Potency [8] 3.98 µM
inactive: activity change, negative = inhibition [1] 8.53% | activity change, negative = inhibition [2] -0.00696% | activity, negative = inhibition [3] -7.18% | Potency [4] > 20.6 µM

CCNC(=O)[C@@H]1O[C@@H](n2cnc3c(N)nc(NCCc4ccc(CCC(=O)O)cc4)nc32)[C@H](O)[C@@H]1O
inactive: activity change, negative = inhibition [1] -2.01% [at 38 µM] | activity change, negative = inhibition [2] 4.74% [at 38 µM] | activity, negative = inhibition [3] 22.6% [at 38 µM] | Potency [4] > 46 µM | Potency [5] > 46 µM | Potency [7] | outcome [9] | Potency [17] | Potency [10] | Potency [18] | Potency [11] | outcome [12] | outcome [13] | outcome [14]
